Results filed as inconclusive are left out. A number with no mark means an inactive call. Calls come from the whole dose curve; as a rule, active = well fitted inhibition curve with a large enough effect; inconclusive = small, poorly fitted or top-dose-only effect; inactive = no such curve, though single readings can be large or run the other way.
target: Coelenterazine h 2-monooxygenase (Renilla reniformis) (UniProt P27652); assay: qHTS Assay for Inhibitors of Sea Pansy Luciferase from the GSK Published Protein Kinase Inhibitor Set; conditions: purified Renilla luciferase, luminescence; series mostly up to 57.5 µM; activity change, negative = inhibition: at the top concentration
Outline: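 Purified R. reniformis luciferase (1 nM final) with 5 uM coelenterazine h in 50 mM Tris acetate pH 7.5, 100 uM NaCl, 0.01% Tween-20, 0.05% BSA. A titration, about 60 uM to 300 pM; luminescence read after about 2 min.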

Sequence of Coelenterazine h 2-monooxygenase (Renilla reniformis) (P27652 whole entry, looked up): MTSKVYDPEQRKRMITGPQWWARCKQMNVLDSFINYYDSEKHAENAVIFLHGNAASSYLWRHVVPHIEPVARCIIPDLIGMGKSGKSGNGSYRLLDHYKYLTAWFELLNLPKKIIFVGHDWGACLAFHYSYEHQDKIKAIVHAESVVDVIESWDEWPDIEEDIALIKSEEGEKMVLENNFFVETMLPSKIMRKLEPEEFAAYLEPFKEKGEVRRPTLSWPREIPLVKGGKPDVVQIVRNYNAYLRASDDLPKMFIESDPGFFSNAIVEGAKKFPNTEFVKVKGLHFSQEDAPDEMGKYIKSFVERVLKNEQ

Structure (SMILES) | activity change, negative = inhibition
CNC(=O)c1sc(-n2cnc3cc(OC)c(OC)cc32)cc1OCc1ccccc1C(F)(F)F | 22.9%
COc1cc(C=NNc2ncnc3c2cnn3Cc2ccccc2)ccc1O | 45.1%
NC(=O)c1cc(-c2ccncc2)cc(-c2ccccc2)c1N | 36.8%
N#Cc1c(NC(=O)c2ccc(F)cc2)sc2c1CCCC2 | 8.45%
CS(=O)(=O)CCNCc1nc(-c2ccc3ncnc(Nc4ccc(OCc5cccc(C(F)(F)F)c5)cc4)c3c2)cs1 | 17.3%
CC1=C(C(=O)Nc2ccc3[nH]ncc3c2)C(c2ccc3ccccc3c2)CC(=O)N1 (centres undefined) | 32.4%
COc1cc2ncn(-c3cc(OCc4ccccc4Cl)c(C(N)=O)s3)c2cc1OC | 56.4%
O=S(=O)(CCNCc1ccc(-c2ccc3ncnc(Nc4ccc(OCc5cccc(F)c5)c(Cl)c4)c3c2)o1)c1ccccc1 | 16.1%
COc1cc(C)c(NC(=O)CN(C)C)cc1Nc1nc(Nc2cccc(F)c2C(N)=O)c2cc[nH]c2n1 | 9.98%
COc1cc(C=NNc2ncnc3[nH]ncc23)ccc1O | 36.2%
Fc1ccc(-c2nc3n(c2-c2ccncc2)CCS3)cc1 | 37.9%
Fc1ccc(-c2ncn(C3CCNCC3)c2-c2ccnc(Oc3ccc(F)c(F)c3)n2)cc1 | 14.2%
NS(=O)(=O)c1ccc(N=Nc2c(O)[nH]c3ccc(-c4cnco4)cc23)cc1 | -5.78%
c1cc(-c2cnn3nc(N4CCOCC4)ccc23)nc(NC2CC2)n1 | 24.1%
COc1cc(Nc2ncc(-c3ccccc3)o2)cc(OC)c1OC | 24.1%
CN(C)CCOc1ccc(-c2cc(-c3ccc4c(c3)CCC4=NO)c(-c3ccncc3)o2)cc1 | 0.341%
CCc1cccc(CC)c1C=Cc1cncc(C(=O)NC)c1 | 8.32%
O=C1NC(=O)C(c2ccc(Cl)cc2)=C1Nc1ccc(Cl)c(C(=O)O)c1 | 21.8%
Fc1cccc(COc2ccc(Nc3ncncc3C#Cc3ccccc3)cc2Cl)c1 | 46.2%
Nc1nonc1-c1nc2cnccc2n1C1CCCCC1 | 48.6%

Structure (SMILES) | activity change, negative = inhibition
COc1cc(N2CCN(C(C)C)CC2)ccc1Nc1nc(Nc2cccc(F)c2C(=O)O)c2cc[nH]c2n1 | 8.99%
CC1=C(C(=O)Nc2ccc3[nH]ncc3c2)C(c2ccc(F)cc2)N=C(c2ccc(C(F)(F)F)nc2)N1 (centres undefined) | 32.8%
CC(C)c1ccc2c(N=Nc3ccc(S(N)(=O)=O)cc3)c(O)[nH]c2c1 | 10.9%
Fc1ccc(-c2nn3ncccc3c2-c2ccnc(Nc3ccc4c(c3)OCCO4)n2)cc1 | 39.4%
Cc1ccc2c(-c3ccnc(Nc4ccc5c(c4)OCCO5)n3)c(-c3ccc(C(F)(F)F)cc3)nn2n1 | 13.6%
CCn1c(-c2nonc2N)nc2cncc(C(=O)NCCNC)c21 | 39.8%
CCN(CC)S(=O)(=O)c1ccc(OC)c(Nc2ncc(-c3ccccc3)o2)c1 | 52.6%
Fc1ccc(Nc2nccc(-c3c(-c4ccc(C(F)(F)F)cc4)nn4ncccc34)n2)cc1F | 3.07%
COc1c(C(N)=O)cc(-c2ccc(Cl)cc2)cc1-c1ccc(S(N)(=O)=O)cc1 | 33.2%
CCn1c(-c2nonc2N)nc2ccccc21 | 19.1%
COc1cccc(Nc2nccc(-c3cnn4ncccc34)n2)c1 | 51.7%
CS(=O)(=O)CCN(CC#N)Cc1ccc(-c2ccc3ncnc(Nc4ccc(OCc5cccc(F)c5)c(Cl)c4)c3c2)o1 | 54.8%
COc1ccccc1Oc1nccc(-c2c(-c3ccc(F)cc3)ncn2C2CCNCC2)n1 | 8.41%
COc1ccc(-c2oc3ncnc(N)c3c2-c2ccc(NC(=O)Nc3cc(C(F)(F)F)ccc3F)cc2)cc1 | 3.79%
O=C1NC(=O)C(c2ccccc2)=C1Nc1ccccc1 | 16.4%
COc1ccc(-c2nn3ncccc3c2-c2ccnc(Nc3ccc4c(c3)OCCO4)n2)cc1 | 9.89%
CS(=O)(=O)Nc1ccc(-c2cc(-c3ccccc3)cc(C(N)=O)c2N)cc1 | 21.1%
CCS(=O)(=O)c1ccc(OC)c(Nc2ncc(-c3cccc(-c4ccccc4F)c3)o2)c1 | 11.3%
CCc1cccc(NC(=O)Nc2ccc(Oc3ccc4nc(NC(=O)OC)[nH]c4c3)cc2)c1 | 27.3%
